pAkt inh: HTS Assay for Inhibitors of Akt Phophorylation: Primary Screen; activity change, % for hits at 50 µM; Neuro2A IGF-stimulated pAkt S473 HTRF, 20 min; active compounds read low; AID 651550, 2012; hit rate 0.32% among 360,000; in the data active means activity change below about -80%; inconclusive means mostly about -51% to -80%; further: on the % scale 0 is the no-effect control and ±100 the full control effect
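Neuro2A cells in DMEM with 0.5% FBS, overnight at 37 deg C, given compound at single 50 µM final, then IGF (6 nM final) for 20 min at 37 deg C. Lysed; phospho-Akt Ser473 by HTRF after 24 h, 665/615 ratio.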
BRCA1 expr up: qHTS Assay to Identify Small Molecule Activators of BRCA1 Expression; MCF7-BRCA1-FFLuc reporter, luminescence, 48 h; response scale: scaled: vehicle 0%, 10 µM genistein 100%; Potency, µM (top dose mostly 46.1 µM), without a hit: top-dose activation, most hits filed as activators; hit rate 1.1% among 380,000; AID 624202, 2012; further: potency means the concentration at half of the fitted maximal effect; nearly all actives have a fitted effect of over 80% in size
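48 h compound treatment of MCF7-BRCA1-FFLuc cells (phenol-red free MEM, 37 °C), then 15 min with luciferase substrate and luminescence imaging.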
PINK1 expr mod: A Quantitative High throughput Screen to Identify Chemical Modulators of PINK1 Expression; hit rate 0.2% among 410,000; Potency, µM (top dose mostly 76.6 µM), for the others: top-dose activation (PINK1 increase), hits mostly activators; PINK1 immunofluorescence, high-content cytometry, 24 h; active means well fitted activation curve with a large enough effect; inconclusive means small, poorly fitted or top-dose-only effect; cell line not stated here; further: potency means the concentration at half of the fitted maximal effect; % of control where 0% means no effect; nearly all actives have a fitted effect of over 65% in size
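Measures PINK1 amount and localization on or inside mitochondria by immunofluorescence. Stable cells get compounds at 5 concentrations for 24 hours before fixation and staining; CCCP controls included.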
TCR act: Activators of T cell receptors: qHTS campaign; primary human leukocytes, anti-CD3, IL-2 HTRF, 48 h; Potency, µM (titrated, usually from 9.22 µM), for the others: at the highest dose activation of IL-2 secretion, hits mostly activators; 330,000 tested, under 10 active; AID 504894, 2011; further: % of control where 0% means no effect
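IL-2 release read by HTRF sandwich (Eu cryptate donor, d2 acceptor, 665 nm emission) after 48 hr exposure of primary human leukocytes to compound together with anti-CD3 beads in the absence of co-stimulatory signals.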
* hit, by the source's call; i = inactive; ? = inconclusive; · = not tested or not shown; [ ] = remark or other dose. In the library only some 1.5% were active in any assay of this set; here they are far more common. Unless noted, the call rests on the fitted dose curve; in most records, active means well fitted curve in the direction sought with a large enough effect; inconclusive means small, poorly fitted or top-dose-only effect, or another doubt; inactive means no such curve, though single readings can be large; an effect the other way counts as inactive or inconclusive.

SMILES	pAkt inh	BRCA1 expr up	PINK1 expr mod	TCR act
O=C(CCc1nc2ccccc2s1)N1CCOc2ccc(CN3CCc4sccc4C3)cc2C1	·	·	1%	·
O=C1c2ccccc2C(=O)N1CCc1c[nH]c2ccccc12	i	2.2µM*	1%	-4%
CCc1ccc(C(C)NC(=O)/C(C#N)=C\c2cn[nH]c2-c2ccccc2)cc1 (centres undefined)	-83%*	-17%	?	·
O=C(O)c1cccc(-n2cccc2/C=N/O)c1	-109%*	7%	-3%	-7%
COCCN(C)C(=O)c1cnn(-c2ncc3c(n2)-c2ccccc2CCC3)c1C1CC1	·	·	0%	·
COc1cccc(CNc2nc3c(-c4cccc(C)c4)nnn3c3ccccc23)c1	·	0%	1%	·
Cc1ccc(C(=O)NCCc2c[nH]c3ccccc23)s1	i	3.2µM*	-1%	-2%
Cc1cccc(NC(=O)c2cc(=O)c3ccccc3o2)n1	-116%*	94%	-2%	8%
COc1ccccc1-c1cc2c(c(OC)c1)OCCN(C(=O)Cn1nc(-c3ccccc3)c3ccccc3c1=O)C2	·	·	0%	·
COC(=O)c1c(NC(=O)Cc2cccs2)sc(C(=O)NC2CCCCC2)c1C	i	3.2µM*	?	-2%
COc1cc(C2C(C(=O)c3ccco3)=C(O)C(=O)N2c2cc(C)on2)cc(Br)c1O (centres undefined)	-115%*	20%	2%	-1%
CC(C)CSc1nsc(N)n1	i	13µM*	0%[38.3 µM]	0%
CCn1c(SCC(=O)NCCOC)nc2sc3c(c2c1=O)CCCC3	-80%*	0%	-2%[38.3 µM]	0%
COc1cccc(NC(=O)c2cnc[nH]2)c1	i	67%	0%	-2%
Cc1ccccc1C1(CC(=O)N2CC3(C)CC2CC(C)(C)C3)CC(=O)N(Cc2cccnc2)C1=O (centres undefined)	·	·	0%	·
COc1ccccc1-c1ccc(Nc2cccc(C(F)(F)F)c2)nn1	·	-6%	12%	-3%[46.1 µM]
Cc1ccc(NC(=O)Cn2cc3c(n2)CCCCC3)cc1	·	·	1%	·
O=C(CSc1nnc2ccccn12)N1CCc2ccccc21	i	2.8µM*	1%	4%
c1ccc(CN2CCN(c3nc4ccccc4s3)CC2)cc1	i	?	3%	-3%
CO[C@H]1[C@H](NC(=O)c2ccsc2)c2ccccc2C12CCN(Cc1ccc3c(c1)OCO3)CC2	·	·	2%	·
COc1ccc(-c2nnc(SCc3ccccn3)n2C)cc1	-107%*	13µM*	0%	-4%[46.1 µM]
CC(/C=C/c1ccc(O)cc1)=N/O	i	13µM*	-1%	10%[46.1 µM]
Cc1ccccc1NC(=O)c1cc(=O)c2ccccc2o1	-110%*	45%	-1%	1%
O=C1c2ccccc2C(=O)N1CCCc1c[nH]c2ccccc12	i	24%	-1%	4%[46.1 µM]
CC(C)C(=O)NCC1CCC2(CCN(Cc3ccc(-c4cccc(Cl)c4)o3)CC2)O1 (centres undefined)	·	·	1%	·
SMILES	pAkt inh	BRCA1 expr up	PINK1 expr mod	TCR act
O=C(NCCc1ccccc1)c1cnc2n(c1=O)CCS2	i	7.1µM*	4%	4%
N#Cc1ccccc1NC(=O)c1cc(=O)c2ccccc2o1	i	8.9µM*	-1%	-4%
CCc1nc2cc(C(=O)N3CCCN(C=O)CC3)cc(NC(=O)c3ccccc3OC)c2n1C	·	·	-1%	·
COc1cccc(-c2nc(-c3ccc4c(c3)NC(=O)CO4)cs2)c1	i	10µM*	7%	2%
COC(=O)[C@@H]1CCCN1C(=O)c1c(OC)cc(=O)n2c1CCN(Cc1c(C)[nH]c3ccccc13)CC2	·	·	-1%	·
CCOC(=O)Cn1c(=O)n(-c2ccccc2OC)c2nc(-c3ccccc3C)nc(C(N)=O)c21	·	-5%	1%	·
CC(/C=C/c1ccccc1F)=N\NC(=O)c1ccc(Cl)cc1	i	3%	6%	4%
O=C(c1cnsn1)N1CCOc2ccc(CN3CCOCC3)cc2C1	·	·	-1%	·
COc1cccc(C(=O)Nc2nnc(-c3ccccc3)s2)c1OC	i	1.8µM*	12%	2%
Cc1cc(-c2ccnc(-n3ncc(C(=O)NCC(C)(C)N4CCOCC4)c3C)n2)c(C)s1	·	·	-1%	·
Cc1cccc(Nc2nc3c(s2)CCCC3)c1	i	10µM*	?	1%
Cc1onc(-c2c(F)cccc2Cl)c1C(=O)NCc1ccccn1	-109%*	-15%	-2%	-3%
CC1CCCCC1NC(=O)c1ccc2c(c1)OCCO2 (centres undefined)	i	84%	-1%	6%
COc1ccccc1-c1nn2c(-c3ccco3)nnc2s1	i	7.9µM*	-4%[38.3 µM]	-3%
CN(Cc1nccs1)C(=O)c1ccc2nc(Cc3ccccc3F)oc2c1	i	3.2µM*	-1%	3%
CC1CCCN(C(=O)CNC(=O)c2sc3ccccc3c2Cl)C1 (centres undefined)	i	?	1%	1%
COc1ccc(C(=O)NC(=O)Nc2ncccc2C)cc1	i	2.8µM*	-1%	0%
CN1CCSc2ccc(C(=O)Nc3cccc(F)c3)cc21	i	0%	-1%	-4%
CCSc1nnc(NC(=O)/C=C/c2ccco2)s1	i	16%	1%	-1%
COc1ccc(F)cc1C(=O)C1CCCN(Cc2cccn2-c2ccccn2)C1 (centres undefined)	i	-67%	3%	-3%
O=C(Nc1ccc(F)cc1)c1cccc(C(=O)Nc2ccc(F)cc2)c1	i	-9%	4%	2%
COc1ccc(/C=C2\OC(=S)N(C)C2=O)cc1	i	-2%	-2%[38.3 µM]	-8%[46.1 µM]
Cc1nc(NCc2ccc3nsnc3c2)sc1-c1ccn(C)n1	·	·	2%	·
O=C(c1ccc([N+](=O)[O-])cc1)n1nc(-c2ccccc2)nc1NCc1ccccc1	i	69%	-1%	-6%
NC(=O)C1CCN(c2nc(-c3ccc(Br)cc3)cs2)CC1	i	1.8µM*	-1%	1%[46.1 µM]
O=C(Nc1ccccc1Cc1ccccc1)c1ccccc1NS(=O)(=O)c1ccc(Cl)s1	i	-75%	11µM*	0%[46.1 µM]
NC(=NCc1ccccc1)NC(=O)c1nc(Cl)c(N)nc1N	i	-31%	1%	0%
CCCCNC(=O)OCCNC(=O)NC	-83%*	7%	-2%	1%
COc1ccc(C2=NOC(CN3C(=O)c4ccccc4S3(=O)=O)C2)cc1 (centres undefined)	i	2.8µM*	7%	-3%
CN(C)/C=C(/C(=O)c1ccccc1Cl)S(=O)(=O)c1ccccc1	i	3%	-5%[38.3 µM]	-6%

Screens (PubChem)
